Drawing on PMC7819943, “Rice protein-binding microarrays: a tool to detect cis-acting elements near promoter regions in rice”, this text covers binding signal for 46 sequences.

Over roughly 39,000 sequences, “fluorescence intensity (a.u.)” has its median near 4,300; the highest 2% begin near 39,000. Many of the other results were omitted from the sample, so the highest values are more common in it than they were.

This assay addresses T1, OsSMF1 (Oryza sativa, UniProt Q6ZLB0 1-436).
T1 sequence: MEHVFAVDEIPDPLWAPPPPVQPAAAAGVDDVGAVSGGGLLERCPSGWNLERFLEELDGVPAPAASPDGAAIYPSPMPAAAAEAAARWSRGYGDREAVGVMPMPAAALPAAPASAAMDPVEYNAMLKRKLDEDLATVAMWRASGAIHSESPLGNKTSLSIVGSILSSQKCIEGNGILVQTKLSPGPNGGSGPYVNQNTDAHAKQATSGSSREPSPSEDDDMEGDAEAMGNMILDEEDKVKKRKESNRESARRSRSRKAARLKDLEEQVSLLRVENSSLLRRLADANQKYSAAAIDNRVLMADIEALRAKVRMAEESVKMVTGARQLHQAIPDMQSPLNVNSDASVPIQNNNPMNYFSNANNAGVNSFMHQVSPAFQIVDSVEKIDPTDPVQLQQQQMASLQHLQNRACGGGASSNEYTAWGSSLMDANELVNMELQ
The experiment in a line: protein-binding microarray (RPBM); PBS, 2% BSA, 51.3 ng/ul salmon testes DNA, 50 uM zinc acetate, 200 nM TF, 25 C, 1 h; high values mean tight binding. Particulars: protein: recombinant; tags: N-terminal polyhistidine and DsRed monomer fusion (pET32a); chain copies: 2; label: CyDye5-dUTP incorporated in the synthesized complementary strand; 3' TTTTT single-stranded linker to array surface; dsDNA, one strand shown. An outline of the steps: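 Binding signal here means per-feature fluorescence intensity in arbitrary units. The values were read on an Axon 4000B scanner after a custom Agilent array, double-stranded by primer extension with Cy5-dUTP, was incubated with 200 nM protein at 25 °C for 1 h in PBS with 2% BSA, salmon testes DNA and 50 µM zinc acetate, then washed. The proteins were transcription factors with an N-terminal polyhistidine tag and DsRed, expressed in E. coli BL21-CodonPlus and purified on Ni–NTA.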
Turning to “GCGCAGGCAACCACCCCACCCTTCTTCTCGAAACCTCTTCCGGAGTCACCTAGTGCAG”, the binding signal is 3290 fluorescence intensity (a.u.).
For “ACTGCCGGTTCAACTGCTCCACGGCTCCACTCCACGCATCCGGAGTCACCTAGTGCAG” the value was 43300 fluorescence intensity (a.u.).
To “AATCTCACCCATCCACGTGTCCCCAGATCTCATCCCCATCCGGAGTCACCTAGTGCAG” belongs 18700 fluorescence intensity (a.u.); to “ACTGCTCACGCCTTAACTGCGCGTCTTAAGGTGGCGTGGCCGGAGTCACCTAGTGCAG”, 4310 fluorescence intensity (a.u.); to “TAGAATTGTCAAGTCAATGCCACGTGGGACAAAGACCTAGCGGAGTCACCTAGTGCAG”, 17900 fluorescence intensity (a.u.).
As to “AATTTAACTCTTTCCCGCGTGGATGGCCGCATATATATGCCGGAGTCACCTAGTGCAG”, the binding signal was 3460 fluorescence intensity (a.u.).
With “CGGCGAGGCGAACTCAACGGGTACGCAAAGCGAAGAGGAGCGGAGTCACCTAGTGCAG”, the binding signal was 45600 fluorescence intensity (a.u.).
Turning to “GAAACCTGATGATGCTTGATGGAAATCCATTAGACAGCGTCGGAGTCACCTAGTGCAG”, the binding signal is 4580 fluorescence intensity (a.u.).
To “TGCTTTCCTCCCTTTATTACTACATCATGCGCCTTCGTGACGGAGTCACCTAGTGCAG” belongs 3370 fluorescence intensity (a.u.).
As to “CGAGGTTGCCCCTCCCCTCTCCTACGTGGTCGTGCCCCAACGGAGTCACCTAGTGCAG”, the binding signal is 5410 fluorescence intensity (a.u.).
To “CACGGCATCGGCATCGGCAGCCACGCCTCGCGTGGCACGGCGGAGTCACCTAGTGCAG” belongs 4720 fluorescence intensity (a.u.); to “CGAGATATAATTGCCATGTCATTGCCACGTCAATGTCACGCGGAGTCACCTAGTGCAG”, 49600 fluorescence intensity (a.u.).
In the case of “CACGTGTACAAGGGCAAAGCGCAACACCGACCCGAGTCCACGGAGTCACCTAGTGCAG”, the binding signal was 39300 fluorescence intensity (a.u.).
For the sequence “CTCCAGCATCGCCACCGGGTCCCCGTACGGGTTCTTCGGGCGGAGTCACCTAGTGCAG”, the binding signal is 3620 fluorescence intensity (a.u.).
Regarding “CTCTGCTCTCAAATGCTCTGTGTGCGATCAGGTATTCATGCGGAGTCACCTAGTGCAG”, the binding signal was 3270 fluorescence intensity (a.u.).
For “ACCGAGTAGATCACTTCCGTGCAAGTTGGTTGACAAGTATCGGAGTCACCTAGTGCAG” the value was 3480 fluorescence intensity (a.u.); for “CTGGACACCTCACGAAGTCTCAAACTGCTGTTTGTTCTCACGGAGTCACCTAGTGCAG”, 4230 fluorescence intensity (a.u.).
As to “ATATGGCCTTCGGTGGTATCCACGTAGAGCTTTACGTTAACGGAGTCACCTAGTGCAG”, the binding signal is 4810 fluorescence intensity (a.u.).
Regarding “CACCCGCGTGTATGCCAGCTAGGCTTGGCTCCGACGTGGACGGAGTCACCTAGTGCAG”, the binding signal was 4790 fluorescence intensity (a.u.).
To “GCAGCCACGACGCCCGCCAATGCTGCCGCCGCCATCGATGCGGAGTCACCTAGTGCAG” belongs 5300 fluorescence intensity (a.u.); to “AGAATTTGTTCGTCACCCATATATCGGCGTCATGACCTCGCGGAGTCACCTAGTGCAG”, 3510 fluorescence intensity (a.u.); to “GTCGGATCCCCGCGCAATCATACACACGTGTCGCCGTCGCCGGAGTCACCTAGTGCAG”, 8730 fluorescence intensity (a.u.).
For “TTAGGACCATAATATCTAATGTTACATGCCACGTACCAAACGGAGTCACCTAGTGCAG”, the binding signal is 7280 fluorescence intensity (a.u.).
As for “GCCGCCCGCGCGCGACCGCGTGACGTCGCAGCCGCACCGACGGAGTCACCTAGTGCAG”, the binding signal is 6080 fluorescence intensity (a.u.).
“GCCGCTTCGATGCTGGCGGCAGGGTGGGGCGGGGATGCCTCGGAGTCACCTAGTGCAG”: the binding signal was 6170 fluorescence intensity (a.u.).
For “CTGGTCGGCGCGGGCACGCGCTTGCGGAGGCTGGGGAGTCCGGAGTCACCTAGTGCAG” the value was 39700 fluorescence intensity (a.u.); for “GCGGAGGAGGCAAGGAGATCAGGCGGCAGAGGAAAGGGGCCGGAGTCACCTAGTGCAG”, 3280 fluorescence intensity (a.u.).
For “GACGGGCGGCGGTGGGGCTGACGCGGGCGACGGAGGGGCTCGGAGTCACCTAGTGCAG” the value was 6720 fluorescence intensity (a.u.).
To “ACGGCATCGATCGATCGCGGGCGACGTGGCTGAGTGGCGGCGGAGTCACCTAGTGCAG” belongs 6420 fluorescence intensity (a.u.); to “GGCTTCGCCGACGGTGGCTCGGGCGACGGCGATGCTGGGGCGGAGTCACCTAGTGCAG”, 58600 fluorescence intensity (a.u.); to “TTGGGCGGCGGTGCGGGGAGGCTGAGGGGCGGCGCCGGCGCGGAGTCACCTAGTGCAG”, 3580 fluorescence intensity (a.u.).
In the case of “GATCAAACCAGCGGCAGATGAGGGCGCAAAGAGAAAGAGCCGGAGTCACCTAGTGCAG”, the binding signal is 4210 fluorescence intensity (a.u.).
To “TGCCACCGTGGCGGCCGGGCCGATCCCCTAGCTGACGTGGCGGAGTCACCTAGTGCAG” belongs 41900 fluorescence intensity (a.u.).
As for “CGCTGCGGGGAGTCGGCGCTTCGTCGGAGGCGGCGGGGCGCGGAGTCACCTAGTGCAG”, the binding signal was 3230 fluorescence intensity (a.u.).
For “AGAGGGGCAGAGAGAGAGAGTGAGTGAGAAAGAGATCAAGCGGAGTCACCTAGTGCAG” the value was 56600 fluorescence intensity (a.u.); for “TCGTCCGATCCCCTAGCGTGGCCACCGATCCGCCCGTCCCCGGAGTCACCTAGTGCAG”, 3230 fluorescence intensity (a.u.).
As to “GAAAGTTGCTGCGAACATACGTGATGACGCGACTAAAGCTCGGAGTCACCTAGTGCAG”, the binding signal was 5210 fluorescence intensity (a.u.).
On to “ATAGCCCAACTCGAATCAATCCACGTCTCCACCGTTCATCCGGAGTCACCTAGTGCAG”, for which the binding signal is 3360 fluorescence intensity (a.u.).
To “TCCGTCGCGATTCGCCACCTCGCCCTCGTCTCGTTTTAGCCGGAGTCACCTAGTGCAG” belongs 3450 fluorescence intensity (a.u.); to “ATGCACTTCCTGTCACGGTCCGGCCCATCCTAGCTGCCGGCGGAGTCACCTAGTGCAG”, 3290 fluorescence intensity (a.u.); to “AAACTTCTCTTCAGATAAAGATTTACTACCGTGTCAAATTCGGAGTCACCTAGTGCAG”, 3800 fluorescence intensity (a.u.).
To “CTCCGTCCACTGGACAGGGCAGAGGCTGCCTACCAGACACCGGAGTCACCTAGTGCAG” belongs 4640 fluorescence intensity (a.u.); to “GACAGTAGCAGCAGTGGACACGTCGATTTCGCAATTCGTGCGGAGTCACCTAGTGCAG”, 5760 fluorescence intensity (a.u.); to “GCCAGGCGACGCGACGAGTCAGCTCAGCTCGCGCCCGCGGCGGAGTCACCTAGTGCAG”, 3700 fluorescence intensity (a.u.).
For “CGAGAGGTACCGCGCGCTGCCGGCGGAGAAGCGGGCGAGGCGGAGTCACCTAGTGCAG”, the binding signal is 41500 fluorescence intensity (a.u.).
As for “GAGGTACCGGCCGTACGCGCCGCGGAGGCGGACGTAGGGCCGGAGTCACCTAGTGCAG”, the binding signal is 31200 fluorescence intensity (a.u.).
